Measured values as given in ChEMBL document CHEMBL3988442, “University of Dundee, Small-Polar-MMV Screening Library” (2021).
Hit rate of the full screen: of about 69,000 compounds, about 1,000 (1.4%) showed an effect of 50% or more. This is one part of a sample in which strong results are shown more often than they occur.

Tested on: Leishmania donovani
Assay: Leishmania intramacrophage assay
Assay type: functional, organism-based
Parameters: scale not given: in the data most compounds retested in dose-response had high values

Structure (SMILES): Cc1nc([C@@H]2C[C@@H]3CCN(C(=O)c4ccnnc4)C[C@H]3O2)sc1C
- Percent Effect (30 µM, 30.03 µM): 6.612%

Structure (SMILES): CCN1C[C@H]2CCN(C(=O)NC3CCCC3)CC[C@H]2S1(=O)=O
- Percent Effect (30 µM, 30.03 µM): -4.578%

Structure (SMILES): CNC(=O)C1Cn2ccnc2C2(CCN(Cc3cccc(C)n3)CC2)O1.O=C(O)C(F)(F)F (stereo not given)
- Percent Effect (30 µM, 30.03 µM): -9.841%

Structure (SMILES): NCC1CN(c2nc(-c3ccccc3)nc3c2CCNCC3)CCO1 (stereo not given)
- Percent Effect (30 µM, 30.03 µM): 6.18%

Structure (SMILES): NCC1CCCN(c2nc(-c3ccccc3)nc3c2CCNCC3)C1 (stereo not given)
- Percent Effect (30.3 µM, […]): 17.41%

Structure (SMILES): N#CC1CCCN(c2nc(-c3ccccc3)nc3c2CCNCC3)C1 (stereo not given)
- Percent Effect (30 µM, 30.03 µM): 83.36%

Structure (SMILES): CCOCCCNC(=O)c1cc(Br)c2c(c1)OCCO2
- Percent Effect (30.3 µM, […]): 32.12%

Structure (SMILES): CCC(C)(C)NC(=O)Cn1nc(C)nc1-c1ccccc1
- Percent Effect (30.3 µM, […]): -5.337%

Structure (SMILES): CC1(C)CNC(=O)c2nc(CCN3CCC(O)CC3)[nH]c2C1
- Percent Effect (30.3 µM, […]): -12%

Structure (SMILES): O=C1[C@@H]2CN(Cc3cc4ccccc4o3)C[C@]2(C(=O)O)CN1CC1CC1
- Percent Effect (30.3 µM, […]): 10.9%

Structure (SMILES): CSCC[C@H](NC(C)=O)c1nc(CCc2ccccc2)n[nH]1
- Percent Effect (30.3 µM, […]): 10.23%

Structure (SMILES): NC(=O)c1ccccc1NC(=O)CCN1CCN(CCO)CC1
- Percent Effect (30.3 µM, […]): 10.76%

Structure (SMILES): COC(=O)CN(C(=O)c1ccco1)c1cccc(F)c1
- Percent Effect (30.3 µM, […]): -4.639%

Structure (SMILES): CCOCC1CN(C(=O)Cc2ccsc2)Cc2ccnn2C1.O=C(O)C(F)(F)F (stereo not given)
- Percent Effect (30.3 µM, […]): 51.92%

Structure (SMILES): N#Cc1cnc2cc(F)cc(F)c2c1NC1CCN(CC(N)=O)CC1
- Percent Effect (30.3 µM, […]): 21.49%

Structure (SMILES): CS(=O)(=O)N1CCO[C@@H]2CN(C(=O)C3CCOC3)CC[C@@H]2C1 (stereo not given in full)
- Percent Effect (30.3 µM, […]): 29.21%

Structure (SMILES): COc1ccc(CN2CC[C@@H](O)[C@@H]2Cc2ccccc2)cc1.O=C(O)C(F)(F)F
- Percent Effect (30 µM, 30.03 µM): -18.25%

Structure (SMILES): COCCCNC(=O)c1c(-n2cnnn2)sc2c1CCC2
- Percent Effect (30.3 µM, […]): 9.721%

Structure (SMILES): Cc1ccc(SCCN(C)C(=O)c2cn([C@H]3CC[C@@H](N)CC3)nn2)cc1
- Percent Effect (30.3 µM, […]): -26.18%

Structure (SMILES): COc1ccc(F)cc1C(C(=O)O)N1CCCN(C2CCCC2)CC1 (stereo not given)
- Percent Effect (30.3 µM, […]): 27.32%

Structure (SMILES): Clc1ccccc1-c1cc(CNc2ncnc3c2CCNCC3)no1
- Percent Effect (30.3 µM, […]): 94.85%

Structure (SMILES): CCNc1ncc(-c2cc(-c3ccn(C)c3)nc(N)c2C#N)cn1
- Percent Effect (30.3 µM, […]): -7.222%

Structure (SMILES): CC(OCc1ccccc1)C(=O)NC1CCN(CC(N)=O)CC1 (stereo not given)
- Percent Effect (30.3 µM, […]): 21.11%

Structure (SMILES): CCCOc1ccccc1CCCNc1ncnc2oc(C)nc12
- Percent Effect (30.3 µM, […]): 83.62%

Structure (SMILES): CCN(c1ccc(C(=O)NCCCN2CCOCC2)cc1)S(=O)(=O)CC
- Percent Effect (30 µM, 30.03 µM): 0.6611%

Structure (SMILES): COC(=O)CCc1c(C)nn(-c2nc(C)cc(=O)[nH]2)c1C
- Percent Effect (30 µM, 30.03 µM): -18.05%

Structure (SMILES): CC(C)C(=O)N1CC[C@H]2N(C)CC[C@@]2(C(=O)Nc2ccccc2)CC1
- Percent Effect (30.3 µM, […]): 56.37%

Structure (SMILES): CC(C)c1noc(C2CCN(S(=O)(=O)c3cccs3)CC2)n1
- Percent Effect (30.3 µM, […]): -2.602%

Structure (SMILES): CNS(=O)(=O)c1cccc(CNc2ccc(C(F)(F)F)nn2)c1
- Percent Effect (30 µM, 30.03 µM): 12.97%

Structure (SMILES): Cc1nc2c(c(NCCc3nc4c(s3)CCCC4)n1)CCNCC2
- Percent Effect (30.3 µM, […]): 49.04%

Structure (SMILES): O=C(O)C(F)(F)F.O=C(c1ccno1)N1CCO[C@@H]2CC(COCc3ccccn3)C[C@H]21 (stereo not given in full)
- Percent Effect (30.3 µM, […]): 6.888%

Structure (SMILES): CCO[C@H]1CO[C@@]2(CCN(Cc3ccc4c(c3)OCO4)C2)C1.O=C(O)C(F)(F)F
- Percent Effect (30.3 µM, […]): 9.141%

Structure (SMILES): COc1cccc(-c2cccc(N3CCC(N[C@@H]4CCOC4)CC3)c2)c1
- Percent Effect (30.3 µM, […]): 96%

Structure (SMILES): Cc1cccc(-n2cnnc2CCCN2CCOCC2)c1
- Percent Effect (30.3 µM, […]): 22.56%

Structure (SMILES): FC1(F)CCN(Cc2cccnc2)CC12CCN(c1ccccn1)C2.O=C(O)C(F)(F)F.O=C(O)C(F)(F)F.O=C(O)C(F)(F)F (stereo not given)
- Percent Effect (30 µM, 30.03 µM): 38.27%

Structure (SMILES): COCCN(Cc1cccs1)c1nc(CCN)nc2ccccc12
- Percent Effect (30.3 µM, […]): 70.83%

Structure (SMILES): CCS(=O)(=O)N1CCN(Cc2cccnc2)c2nc(C)ccc2C1.O=C(O)C(F)(F)F.O=C(O)C(F)(F)F
- Percent Effect (30.3 µM, […]): 32.81%

Structure (SMILES): CCS(=O)(=O)N1C[C@@H](c2ccccc2)[C@@]2(CCNC2=O)C1
- Percent Effect (30.3 µM, […]): 42.69%

Structure (SMILES): CCc1ncnc2c1CCN(CC(=O)N(C)C)CC2.O=C(O)C(F)(F)F
- Percent Effect (30.3 µM, […]): 4.143%

Structure (SMILES): Cc1ccccc1C(CNc1ncnc2c1CCNC2)N(C)C (stereo not given)
- Percent Effect (30.3 µM, […]): -14.27%

Structure (SMILES): CS(=O)(=O)NC[C@]12COC[C@H]1CN(CC1CCCC1)C2.O=C(O)C(F)(F)F
- Percent Effect (30 µM, 30.03 µM): -6.018%

Structure (SMILES): CS(=O)(=O)NC[C@]12COC[C@H]1CN(CC1CCC1)C2.O=C(O)C(F)(F)F
- Percent Effect (30.3 µM, […]): 80.19%

Structure (SMILES): CS(=O)(=O)NC[C@]12COC[C@H]1CN(CCc1ccccc1)C2.O=C(O)C(F)(F)F
- Percent Effect (30.3 µM, […]): 17.9%

Structure (SMILES): O=C(Nc1cnccn1)[C@H]1CC[C@@H]2[C@@H](CCN2Cc2ccccn2)O1.O=C(O)C(F)(F)F
- Percent Effect (30.3 µM, […]): 28.13%

Structure (SMILES): CC(O)CCN(C)C(=O)Nc1cccc(F)c1 (stereo not given)
- Percent Effect (30.3 µM, […]): 1.493%

Structure (SMILES): Cl.Clc1ccccc1CN1CCc2nc(C3CCNCC3)ncc2C1
- Percent Effect (30.3 µM, […]): 3.749%

Structure (SMILES): Cl.Cl.c1ccc2c(c1)C(NC1CCCC1)CC21CCNCC1 (stereo not given)
- Percent Effect (30.3 µM, […]): 32.48%

Structure (SMILES): Cl.Clc1cccnc1OC1CCNCC1
- Percent Effect (30.3 µM, […]): 14.95%

Structure (SMILES): c1ccc2ncc(CC3CCNCC3)cc2c1
- Percent Effect (30.3 µM, […]): -17.37%

Structure (SMILES): Clc1ccccc1C1(c2ccnc(C3CC3)n2)CCNCC1
- Percent Effect (30.3 µM, […]): 94.79%
